These results are taken from PubChem BioAssay (Tox21).

Inconclusive results are not listed. Where a call stands in place of a potency, no number is given. Unmarked numbers belong to inactive results. Active and inactive are the calls of the source. The call rests on the fitted dose curve.

One test can be described thus: p53 small molecule agonists, cell-based qHTS assay with human liver microsomes (AID 1963577).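 Further: p53 response element beta-lactamase reporter cells with liver microsomes plus NADPH.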 Conditions: HCT-116 p53RE-bla with human liver microsomes, ratio, 16 h; series mostly up to 66 µM. In outline:
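Compounds act here after metabolic activation: human liver microsomes and NADPH, both at 0.5 mg/mL final, were co-added to p53RE-bla cells. Incubation ran 16 h at 37 C, followed by LiveBLAzer detection.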
For orientation: qHTS replaces the single test concentration by a dilution series.
On to `CCCC1CCC(=O)O1` (stereo not given), for which the Potency entry is “inactive”.

For `CCN(CC)c1ccc2c(-c3ccc(S(=O)(=O)O)cc3S(=O)(=O)[O-])c3ccc(=[N+](CC)CC)cc-3oc2c1`, the Potency entry was “inactive”.

With `COc1ccc(/C=C/S(=O)(=O)NC(=O)c2ccc(C)cc2Cl)cc1`, the Potency entry was “inactive”.

As for `N[C@@H](Cc1cc(I)c(O)c(I)c1)C(=O)O`, the Potency entry is “inactive”.

Take `C=CC(=O)OCC(Br)CBr` (stereo not given): the Potency result is “inactive”.

For the compound `O=C1CCC(C2CCCCC2)CC1`, the Potency entry is “inactive”.

As for `COc1ccc(C(=O)N2CCN(CC(=O)N3CCOCC3)CC2)cc1`, the Potency entry was “inactive”.

Regarding `COCCC(=O)OC`, the Potency result was “inactive”.

Take `Cc1nc2ccc(Cl)cc2[nH]1`: the Potency entry was “inactive”.

Take `CC(C)(C)C(=O)C(=O)O`: the Potency result is “inactive”.

Turning to `COc1cccc(O)c1O`, the Potency result is “inactive”.

As for `N=C1C=CC(=C(c2ccc(N)cc2)c2ccc(N)cc2)C=C1`, the Potency entry was “inactive”.

For `O=C1c2ccccc2C(=O)C1c1ccc2ccccc2n1`, the Potency entry was “inactive”.

Regarding `CN1CCN(C2=Nc3cc(F)ccc3Cc3ccccc32)CC1`, the Potency entry was “inactive”.

Consider `CC1=NN(c2ccc(C(=O)O)cc2)C(=O)C1`, for which the Potency entry is “inactive”.

Consider `Oc1ccc(Oc2ccccc2)cc1`, for which the Potency result was “inactive”.

`CC(C)(O)CCCC1=CCC(C=O)CC1` (stereo not given): the Potency result is “inactive”.

As for `NS(=O)(=O)Cc1noc2ccccc12`, the Potency entry was “inactive”.

As for `COc1ccc(C(=O)c2ccc(OC)cc2O)c(O)c1`, the Potency result is “inactive”.

As for `Fc1ccc([C@@H]2CCNC[C@H]2COc2ccc3c(c2)OCO3)cc1`, the Potency entry is “inactive”.

Take `CCOC(=O)O[C@H](C)OC(=O)c1ccc2c(c1)cc(C(=O)NC1CCN(C(C)C)CC1)n2Cc1cc(-c2ccc(Cl)s2)on1`: the Potency entry is “inactive”.

In the case of `CC1=C(/C=C/C(C)=C\C=C\C(C)=C\C(=O)O)C(C)(C)CCC1`, the Potency result was “inactive”.

`Cc1cccc(N(C)C(=S)Oc2ccc3c(c2)CCC3)c1`: the Potency result was “inactive”.

With `CCCC(=O)OCCC(C)C`, the Potency result was “inactive”.

Consider `COc1ccccc1NC(=O)c1cc2ccccc2cc1O`, for which the Potency entry is “inactive”.

In the case of `O=C(CCBr)N1CCN(C(=O)CCBr)CC1`, the Potency entry is “inactive”.

Turning to `CN(C)CCC=C1c2ccccc2C=Cc2ccccc21`, the Potency result is “inactive”.

As to `O=C(O)c1cccc(Oc2ccccc2)c1`, the Potency entry was “inactive”.

On to `COc1ccc([C@@H]2Sc3ccccc3NC(=O)[C@@H]2O)cc1`, for which the Potency result was “inactive”.

For `Oc1ccc(C2CNCCc3c2cc(O)c(O)c3Cl)cc1` (stereo not given), the Potency entry was “inactive”.

Turning to `CC(c1cc(C(C)(C)C)cc(C(C)(C)C)c1O)c1cc(C(C)(C)C)cc(C(C)(C)C)c1O`, the Potency result was “inactive”.

Take `Nc1ccc(S(=O)(=O)NCc2ccccc2)cc1`: the Potency result is “inactive”.

For `Nc1[nH]c(=O)ncc1F`, the Potency entry was “inactive”.

For the compound `O=Cc1ccccc1[N+](=O)[O-]`, the Potency entry is “inactive”.

For `CCC1CCC(CCC(=O)O)C1` (stereo not given), the Potency entry is “inactive”.

Regarding `CCCCCCCCCCCCCCCCCC(=O)OCCCCCCCCCCCCCC(C)C`, the Potency entry is “inactive”.

On to `CCCCCCCCCCCCCCCCCl`, for which the activation was 1.18% [at 13.5 µM].

Consider `CCCOC(=O)c1ccc(O)cc1`, for which the Potency result was “inactive”.

Consider `CC1COc2c(N3CCN(C)CC3)c(F)cc3c(=O)c(C(=O)O)cn1c23` (stereo not given), for which the Potency entry is “inactive”.

On to `CCCCS`, for which the Potency entry is “inactive”.

The next test can be described thus: p53 small molecule agonists, cell-based qHTS assay with rat liver microsomes (AID 1963578). Conditions: HCT-116 p53RE-bla, beta-lactamase ratio, 16 h; series mostly up to 66 µM. In outline: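 Read-out is beta-lactamase reporter fluorescence (LiveBLAzer, 2 h, room temperature, dark) in p53RE-bla cells treated 16 h at 37 C with compound, rat liver microsomes and NADPH, both 0.5 mg/mL final.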
On to `CCCC1CCC(=O)O1` (stereo not given), for which the Potency entry was “inactive”.

As to `CCN(CC)c1ccc2c(-c3ccc(S(=O)(=O)O)cc3S(=O)(=O)[O-])c3ccc(=[N+](CC)CC)cc-3oc2c1`, the Potency result is “inactive”.

As for `COc1ccc(/C=C/S(=O)(=O)NC(=O)c2ccc(C)cc2Cl)cc1`, the Potency entry is “inactive”.

With `N[C@@H](Cc1cc(I)c(O)c(I)c1)C(=O)O`, the Potency entry was “inactive”.

Regarding `C=CC(=O)OCC(Br)CBr` (stereo not given), the Potency entry is “inactive”.

On to `O=C1CCC(C2CCCCC2)CC1`, for which the Potency entry was “inactive”.

As for `COc1ccc(C(=O)N2CCN(CC(=O)N3CCOCC3)CC2)cc1`, the Potency entry was “inactive”.

Turning to `COCCC(=O)OC`, the Potency result is “inactive”.

As for `Cc1nc2ccc(Cl)cc2[nH]1`, the Potency result is “inactive”.

In the case of `CC(C)(C)C(=O)C(=O)O`, the Potency result is “inactive”.

As for `COc1cccc(O)c1O`, the Potency result is “inactive”.

Consider `N=C1C=CC(=C(c2ccc(N)cc2)c2ccc(N)cc2)C=C1`, for which the Potency result is “inactive”.

For `O=C1c2ccccc2C(=O)C1c1ccc2ccccc2n1`, the Potency entry was “inactive”.

In the case of `CN1CCN(C2=Nc3cc(F)ccc3Cc3ccccc32)CC1`, the Potency result is “inactive”.

`CC1=NN(c2ccc(C(=O)O)cc2)C(=O)C1`: the Potency result was “inactive”.

Regarding `Oc1ccc(Oc2ccccc2)cc1`, the Potency result is “inactive”.

As to `CC(C)(O)CCCC1=CCC(C=O)CC1` (stereo not given), the Potency result is “inactive”.

For the compound `NS(=O)(=O)Cc1noc2ccccc12`, the Potency entry is “inactive”.

Consider `COc1ccc(C(=O)c2ccc(OC)cc2O)c(O)c1`, for which the Potency entry was “inactive”.

In the case of `Fc1ccc([C@@H]2CCNC[C@H]2COc2ccc3c(c2)OCO3)cc1`, the Potency result is “inactive”.

Turning to `CCOC(=O)O[C@H](C)OC(=O)c1ccc2c(c1)cc(C(=O)NC1CCN(C(C)C)CC1)n2Cc1cc(-c2ccc(Cl)s2)on1`, the Potency result was “inactive”.

For `CC1=C(/C=C/C(C)=C\C=C\C(C)=C\C(=O)O)C(C)(C)CCC1`, the Potency entry was “inactive”.

Consider `Cc1cccc(N(C)C(=S)Oc2ccc3c(c2)CCC3)c1`, for which the Potency entry was “inactive”.

Turning to `CCCC(=O)OCCC(C)C`, the Potency result is “inactive”.

In the case of `COc1ccccc1NC(=O)c1cc2ccccc2cc1O`, the Potency entry was “inactive”.

In the case of `O=C(CCBr)N1CCN(C(=O)CCBr)CC1`, the Potency entry was “inactive”.

For the compound `CN(C)CCC=C1c2ccccc2C=Cc2ccccc21`, the Potency entry is “inactive”.

For `O=C(O)c1cccc(Oc2ccccc2)c1`, the Potency result was “inactive”.

`COc1ccc([C@@H]2Sc3ccccc3NC(=O)[C@@H]2O)cc1`: the Potency result is “inactive”.

As to `Oc1ccc(C2CNCCc3c2cc(O)c(O)c3Cl)cc1` (stereo not given), the Potency entry is “inactive”.

As to `CC(c1cc(C(C)(C)C)cc(C(C)(C)C)c1O)c1cc(C(C)(C)C)cc(C(C)(C)C)c1O`, the Potency entry is “inactive”.

As to `Nc1ccc(S(=O)(=O)NCc2ccccc2)cc1`, the Potency entry was “inactive”.

For `Nc1[nH]c(=O)ncc1F`, the Potency entry is “inactive”.

For the compound `O=Cc1ccccc1[N+](=O)[O-]`, the Potency entry was “inactive”.

With `CCC1CCC(CCC(=O)O)C1` (stereo not given), the Potency entry was “inactive”.

With `CCCCCCCCCCCCCCCCCC(=O)OCCCCCCCCCCCCCC(C)C`, the Potency result was “inactive”.

Regarding `CCCCCCCCCCCCCCCCCl`, the activation was 0.0918% [at 13.6 µM].

`CCCOC(=O)c1ccc(O)cc1`: the Potency result is “inactive”.

Take `CC1COc2c(N3CCN(C)CC3)c(F)cc3c(=O)c(C(=O)O)cn1c23` (stereo not given): the Potency result was “inactive”.

For the compound `CCCCS`, the Potency result is “inactive”.
